Experimental data reported in PubChem BioAssay (NCI).
This is part of a sample that, as a whole, favours compounds with a hit. Of some 79,000 tested, about 15% had one in any assay. Active and inactive are the calls of the source. No stated cut-off is given here; in the data, active means growth inhibition above about 70%; inactive means the rest.

How the values were obtained:
[1] = NCI Yeast Anticancer Drug Screen. Data for the rad52 strain (AID 147);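 further: 0% = growth of vehicle-treated control cultures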; details: S. cerevisiae rad52 mutant growth inhibition, hits give high values
Procedure, shortened: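 Screen used a yeast mutant impaired in DNA repair. After compound exposure, growth was measured. Values reflect inhibition compared with vehicle-treated cells.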

[2] = NCI Yeast Anticancer Drug Screen. Data for the rad50EPP+ strain (AID 151);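 further: 0% = growth of vehicle-treated control cultures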; details: S. cerevisiae rad50 mutant strain, hits give high values
Procedure, shortened: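 Exposing the rad50EPP+ strain to each compound, growth was compared with vehicle-only cultures to give inhibition.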

[3] = NCI Yeast Anticancer Drug Screen. Data for the mgt1 strain (AID 153); details: S. cerevisiae mgt1 mutant growth inhibition, hits give high values
Procedure, shortened: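 Genetically defined yeast (mgt1) treated with compound; inhibition of growth expressed against vehicle-treated controls.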

[4] = NCI Yeast Anticancer Drug Screen. Data for the rad50 strain (AID 155);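 further: 0% = growth of vehicle-only cultures of the same strain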; details: S. cerevisiae rad50 strain growth inhibition, hits give high values
Procedure, shortened: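 A DNA repair-deficient yeast mutant serves as the test organism; compound-induced growth inhibition is calculated against vehicle-treated cells.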

[5] = NCI Yeast Anticancer Drug Screen. Data for the mec2-1 strain (AID 157); details: S. cerevisiae mec2-1 strain, hits give high values
Procedure, shortened: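 Readout is yeast growth inhibition, normalised to vehicle-treated controls, in the mec2-1 strain exposed to compound.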

[6] = NCI Yeast Anticancer Drug Screen. Data for the rad14 strain (AID 159);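 further: 0% = growth of vehicle-treated control cultures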; details: S. cerevisiae rad14 strain growth inhibition, hits give high values
Procedure, shortened: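 Vehicle-treated cultures served as the baseline for growth inhibition of a DNA repair-mutant yeast strain exposed to each compound.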

[7] = NCI Yeast Anticancer Drug Screen. Data for the sgs1 mgt1 strain (AID 161);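 further: 0% = growth of cultures given vehicle only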; details: S. cerevisiae sgs1 mgt1 strain, hits give high values
Procedure, shortened: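 Compounds are added to genetically altered yeast, and growth is compared with cultures given vehicle alone to give percent inhibition.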

[8] = NCI Yeast Anticancer Drug Screen. Data for the CLN2oe strain (AID 163);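 further: 0% = growth of vehicle-only control cultures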; details: S. cerevisiae CLN2oe strain, hits give high values
Procedure, shortened: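 Values reflect how much compound exposure reduced yeast growth, referenced to vehicle-exposed cells. Assay organism is a strain with a defined genetic change affecting cell-cycle control.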

[9] = NCI Yeast Anticancer Drug Screen. Data for the cln2 rad14 strain (AID 165);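 further: 0% = growth equal to vehicle treated cultures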; details: S. cerevisiae cln2 rad14 strain, hits give high values
Procedure, shortened: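 Relative to vehicle controls, growth inhibition of compound-treated cln2 rad14 yeast was recorded.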

[10] = NCI Yeast Anticancer Drug Screen. Data for the bub3 strain (AID 167); details: S. cerevisiae bub3 mutant strain, hits give high values
Procedure, shortened: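 Inhibition values come from growth of compound-treated mutant yeast normalised to vehicle-treated controls.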

[11] = NCI Yeast Anticancer Drug Screen. Data for the wt2 strain (AID 169);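 further: 0% = growth of vehicle-treated yeast cultures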; details: S. cerevisiae wt2 strain growth inhibition, hits give high values
Procedure, shortened: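 Values express reduction in yeast growth under compound treatment, referenced to vehicle-treated cells.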

[12] = NCI Yeast Anticancer Drug Screen. Data for the mlh1 strain (AID 171);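 further: 0% = growth of vehicle-treated control cultures of the same strain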; details: S. cerevisiae mlh1 strain growth inhibition, hits give high values
Procedure, shortened: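 Steps: expose the defined-mutant yeast strain to compound; expose a parallel culture to vehicle; measure growth; express compound effect as inhibition relative to the vehicle culture.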

[13] = NCI Yeast Anticancer Drug Screen. Data for the sgs1 strain (AID 173);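 further: 0% = growth of vehicle-only control cultures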; details: S. cerevisiae sgs1 mutant, hits give high values
Procedure, shortened: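 Treat defined-mutant yeast with compound; measure growth; calculate inhibition relative to vehicle-treated cells.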

[14] = NCI Yeast Anticancer Drug Screen. Data for the mlh1 rad18 strain (AID 175); details: S. cerevisiae mlh1 rad18 strain growth inhibition, hits give high values
Procedure, shortened: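 Test agents were incubated with a yeast strain of defined genotype (DNA damage repair defect). Inhibition of growth was derived by comparison with vehicle-exposed cultures.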

[15] = NCI Yeast Anticancer Drug Screen. Data for the rad18 strain (AID 177); details: S. cerevisiae rad18 mutant growth inhibition, hits give high values
Procedure, shortened: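 A genetically defined yeast mutant impaired in DNA damage repair was treated with test compounds, then its growth was measured against cultures receiving vehicle alone.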

[16] = at 5.0 µM (retest, dose inferred, filed as 0.5)
[17] = at 50.0 µM (retest, dose inferred, filed as 5.0)

Measured: growth inhibition

COc1ccccc1N=NC(C(=O)c1ccccc1)C(=O)c1ccccc1
inactive: [1]; at 1.2 µM 3% | [1]; at 3.7 µM 22% | [1]; at 11.0 µM 16% | [2]; at 1.2 µM -47% | [2]; at 3.7 µM -21% | [2]; at 11.0 µM 1% | [2]; at 33.0 µM 17% | [2]; at 100.0 µM 62% | [3]; at 1.2 µM -29% | [3]; at 3.7 µM -24% | [3]; at 11.0 µM 4% | [4]; at 1.2 µM -50% | [4]; at 3.7 µM -50% | [4]; [16] 34% | [4]; at 11.0 µM -16% | [5]; at 1.2 µM -57% | [5]; at 3.7 µM -31% | [5]; [16] -3% | [5]; at 11.0 µM -25% | [6]; at 1.2 µM -33% | [6]; at 3.7 µM -29% | [6]; at 11.0 µM -14% | [7]; [16] 22% | [8]; at 1.2 µM 16% | [8]; at 3.7 µM -5% | [8]; at 11.0 µM -4% | [9]; [16] 10% | [10]; at 1.2 µM 4% | [10]; at 3.7 µM -17% | [10]; [16] 5% | [10]; at 11.0 µM 17% | [11]; at 1.2 µM -10% | [11]; at 3.7 µM 5% | [11]; at 11.0 µM -6% | [12]; at 1.2 µM -25% | [12]; at 3.7 µM -27% | [12]; at 11.0 µM -1% | [13]; at 1.2 µM -37% | [13]; at 3.7 µM -6% | [13]; at 11.0 µM -4% | [14]; [16] -7% | [15]; at 1.2 µM -5% | [15]; at 3.7 µM 10% | [15]; at 11.0 µM 9%
active: [1]; at 33.0 µM 97% | [1]; at 100.0 µM 97% | [3]; at 33.0 µM 96% | [3]; at 100.0 µM 98% | [4]; at 33.0 µM 96% | [4]; [17] 96% | [4]; at 50.0 µM 93.4% | [4]; at 100.0 µM 96% | [5]; at 33.0 µM 91% | [5]; [17] 96% | [5]; at 50.0 µM 94.5% | [5]; at 100.0 µM 97% | [6]; at 33.0 µM 98% | [6]; at 100.0 µM 97% | [7]; [17] 95% | [7]; at 50.0 µM 93.7% | [8]; at 33.0 µM 94% | [8]; at 100.0 µM 97% | [9]; [17] 95% | [9]; at 50.0 µM 88.8% | [10]; at 33.0 µM 95% | [10]; [17] 97% | [10]; at 50.0 µM 92.5% | [10]; at 100.0 µM 97% | [11]; at 33.0 µM 92% | [11]; at 100.0 µM 97% | [12]; at 33.0 µM 94% | [12]; at 100.0 µM 96% | [13]; at 33.0 µM 96% | [13]; at 100.0 µM 96% | [14]; [17] 97% | [14]; at 50.0 µM 92.5% | [15]; at 33.0 µM 96% | [15]; at 100.0 µM 98%
